From PubChem
Shown are actives, neighbours in structure and some others; about 0.52% of the full set was active somewhere.
USP2a inh = blocks human ubiquitin-specific protease USP2a. 0.01% of 330,000 active. USP2 core, Ub-CHOP2 coupled fluorogenic reporter, 485/531. Potency, µM (top dose mostly 38.3 µM), most hits filed as inhibitors
Target sequence (O75604 whole entry, looked up): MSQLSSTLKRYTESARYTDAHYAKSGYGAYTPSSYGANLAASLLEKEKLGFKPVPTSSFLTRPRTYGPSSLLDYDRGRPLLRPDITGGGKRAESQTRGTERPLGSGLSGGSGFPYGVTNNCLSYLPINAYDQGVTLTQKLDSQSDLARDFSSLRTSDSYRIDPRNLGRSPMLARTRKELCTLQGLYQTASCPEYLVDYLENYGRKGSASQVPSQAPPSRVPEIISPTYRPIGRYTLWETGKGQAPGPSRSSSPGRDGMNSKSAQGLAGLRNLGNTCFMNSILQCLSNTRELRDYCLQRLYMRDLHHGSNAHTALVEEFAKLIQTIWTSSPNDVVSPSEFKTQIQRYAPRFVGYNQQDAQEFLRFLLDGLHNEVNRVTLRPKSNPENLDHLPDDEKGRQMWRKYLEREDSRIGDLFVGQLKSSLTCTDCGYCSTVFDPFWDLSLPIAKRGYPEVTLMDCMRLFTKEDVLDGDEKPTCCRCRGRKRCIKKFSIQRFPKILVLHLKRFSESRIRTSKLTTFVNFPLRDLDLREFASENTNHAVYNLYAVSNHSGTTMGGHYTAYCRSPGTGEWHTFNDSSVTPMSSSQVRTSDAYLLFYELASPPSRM
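Deubiquitinase activity read as fluorescence (485/531 nm) after Ub-CHOP2 cleavage activates the enterokinase reporter on its substrate; USP2 core 10nM, Ub-CHOP2 and substrate 25nM each, 30min compound preincubation then 60min RT; data normalized to NEM, curves fitted.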
uPA generation = inhibitors of cell surface uPA generation. AID 540303. Potency, µM (top dose mostly 38.3 µM), actives largely listed as inhibitors. 0.31% of 330,000 active. cell surface uPA generation assay, qHTS; active = well fitted inhibition curve with a large enough effect; inconclusive = small, poorly fitted or top-dose-only effect; inactive = no such curve, though single readings can be large or run the other way; tested in mouse RAW 264.7 cells; also: nearly all actives have a fitted effect of over 55% in size
RGS4 inhibitor = blocks human RGS4-accelerated GTP hydrolysis. P49798. Transcreener GDP fluorescence polarization, RGS4-accelerated GTP hydrolysis. Potency, µM (highest dose often 114 µM), hits mostly inhibitors. 0.039% of 390,000 active. AID 504845; also: nearly all actives have a fitted effect of over 75% in size
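MLSMR compounds (23 nl, pin-transferred) preincubated 10 min at room temperature with a 500nM (2x) first reagent, then RGS4 at 900nM (2x) plus Transcreener GDP mix added; fluorescence polarization (620/688 nm) read before and after 90 min at 30 °C.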
Eya2 phos inh = Eya2 (human) phosphatase inhibition | O00167 | recombinant Eya2, OMFP fluorescence dephosphorylation (OMFP is methylfluorescein phosphate) | Potency, µM (series often up to 76.9 µM), usual class: inhibitors | 0.006% of 330,000 active | AID 488837
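Eya2 protein (added as 0.2 uM solution) was preincubated with compound for 10 min at ambient temperature in 50 mM HEPES pH 7.5, 50 mM NaCl, 5 uM MgCl2, 0.05% BSA, 1 mM DTT. OMFP (added at 50 uM) then reacted 10 min; fluorescence read at 485/525 nm.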
KAT2A inh = blocks human GCN5L2 histone acetyltransferase; Q92830; GCN5L2 HAT assay, ThioGlo1 CoA-SH fluorescence; Potency, µM (doses to about 58.9 µM), hits mostly inhibitors; 0.21% of 390,000 active
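qHTS, 1536-well. 20nM enzyme, pH 7.5 HEPES/EDTA/Tween-20 buffer; 15 min compound preinc., RT. Start: 75uM H3(1-25), 70uM AcCoA, 50uM ThioGlo1. Read Ex340/Em540 at t=0 (autofluorescence flag) and t=20 min.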
Chronic BCR inh = chronic active BCR signaling inhibition; ABC-DLBCL IkBa-CBG/CBR reporter, luminescence ratio, 4 h; Potency, µM (doses to about 46.1 µM), most hits filed as inhibitors; 0.05% of 340,000 active; active = well fitted inhibition curve with a large enough effect in the signal ratio, with a control signal flat, not every such curve was filed as active; inconclusive = small, poorly fitted or top-dose-only effect, or effect the other way, or a change in a side signal; the % refers to the signal ratio
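Cell line TMD8 (human ABC DLBCL), stably expressing tet-inducible CBG68-IkBa fusion and CBR; IMDM/0.5% FBS; cpd up to 46 uM; dox induction, 4 h, 37C/5% CO2; dual luminescence; green/red ratio; MG132 control.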
A number is an active result; i = inactive; ? = inconclusive; nt = no result shown; ! = repeats disagree; [ ] = another dose, or the depositor's remark. Unless noted, calls follow the shape of the dose curve; as a rule, active = well fitted curve in the direction sought with a large enough effect; inconclusive = small, poorly fitted or top-dose-only effect, or another doubt; inactive = no such curve, though single readings can be large; an effect the other way counts as inactive or inconclusive.

SMILES	USP2a inh	uPA generation	RGS4 inhibitor	Eya2 phos inh	KAT2A inh	Chronic BCR inh
CO[C@H](C(=O)[C@@H](O)[C@@H](C)O)C1Cc2cc3cc(O[C@H]4C[C@@H](O[C@H]5C[C@@H](O)[C@H](O)[C@@H](C)O5)[C@@H](O)[C@@H](C)O4)c(C)c(O)c3c(O)c2C(=O)[C@H]1O[C@H]1C[C@@H](O[C@H]2C[C@@H](O[C@H]3C[C@](C)(O)[C@H](O)[C@@H](C)O3)[C@H](O)[C@@H](C)O2)[C@H](O)[C@@H](C)O1 (some centres undefined)	nt	nt	nt	nt	i	nt
Cc1ccccc1C(=O)Nc1nnc(SCc2cc(=O)n3ccccc3n2)s1	nt	nt	i	nt	i	nt
CC[C@H](C)[C@H](NC(=O)[C@H](C)NC(=O)[C@@H](N)C(C)C)C(=O)N[C@H](C(=O)N[C@H](C(=O)N[C@@H](CC(C)C)C(=O)N[C@H](C(=O)N[C@@H](CCCCN)C(=O)O)C(C)C)C(C)C)[C@@H](C)O	nt	nt	nt	nt	i	nt
O=C(Cc1ccc(-n2c(=O)c3ccccc3n(Cc3ccccc3Cl)c2=O)cc1)NCC1CCCO1 (centres undefined)	i	i	i	i	i	2.8µM
O=c1cc(-c2ccc(O)cc2)oc2c1ccc1ccccc12	i	i	?	i	i	i
CC(C)(C)CC(C)(C)NC(=O)Nc1cccc([N+](=O)[O-])c1	i	10µM	i	i	i	i
CC(=O)/C=C\c1ccccc1OC(=O)c1cc2ccccc2oc1=O	i	?	?	i	i	i
CCOc1ccc(/C=N/Nc2ccccn2)cc1	i	6.31µM	i	i	i	?
Cc1cc(C)cc(-n2ccnc(NCCc3ccccc3)c2=O)c1	nt	nt	i	nt	i	nt
Cc1onc(-c2ccccc2)c1-c1nc2cc(Cl)ccc2c(=O)o1	i	i	i	i	i	13µM
O=C(Cn1c2ncccc2c(=O)n1-c1ccccc1)Nc1cccc(C(F)(F)F)c1	nt	nt	i	nt	i	nt
COc1ccc(OC)c(C2=NOC(C(=O)NCc3cccnc3)C2)c1 (centres undefined)	i	i	i	i	i	i
COC(=O)c1ccccc1NC(=O)c1cc(-c2cccs2)on1	i	nt	i	i	3.2µM	i
O=C(Cn1sc2ccccc2c1=O)NC12CC3CC(CC(C3)C1)C2	i	i	?	i	14µM	?
COc1ccccc1CNc1nc2c(S(=O)(=O)c3ccccc3)nnn2c2ccc(Cl)cc12	nt	nt	i	nt	25.1µM	nt
O=C(O)c1ccccc1Nc1cccc(OCc2ccc3ccccc3n2)c1	i	i	?	i	28µM	?
CCCOC(=O)C[N+](C)(C)CCOC1CC2CCC1(C)C2(C)C (centres undefined)	i	i	i	i	i	i
CCc1cccc2sc(N3CCN(C(=O)c4ccc([N+](=O)[O-])o4)CC3)nc12	i	7.9µM	i	i	i	?
O=c1oc2c(CN3CCN(CCO)CC3)c(O)ccc2cc1-c1ccccc1	nt	nt	i	nt	32µM	nt
Cn1c(-c2ccsc2)c(-c2cccs2)c2cc(Br)ccc21	i	i	i	i	20µM	i
N#C/C(=C/c1ccc(O)c(O)c1)C(=O)OC/C=C/c1ccccc1	nt	nt	i	nt	14µM	nt
O=C(NCCCn1ccnc1)c1cc(-c2cccs2)on1	i	i	i	i	2.2µM	i
Cc1nc(C)c(-c2csc(Nc3ccc(N)cc3)n2)s1	i	4.5µM	?	i	i	i
COc1cc(OC)cc(C(=O)N/N=C/c2ccc(OC)c(COc3ccc(F)cc3)c2)c1	i	i	i	i	i	10µM
COc1ccccc1C(=O)Nc1ccnn1C1CCN(Cc2cn(C)c3ccccc23)CC1	i	10µM	i	i	i	?
SMILES	USP2a inh	uPA generation	RGS4 inhibitor	Eya2 phos inh	KAT2A inh	Chronic BCR inh
Cc1onc(-c2ccccc2)c1C(=O)Nc1nc2c(s1)C(=O)CC(C)(C)C2	i	i	i[11.4 µM]	i	i	i
Cc1ccc(/C=C/C(=O)N2CC(=O)Nc3ccccc32)o1	?	i	i	?	22µM	?
COCCCNC(=O)c1sc2nc(C)c(C(=O)Nc3ccc(C)cc3C)c(-c3ccccc3Cl)c2c1N	nt	nt	i	nt	i	nt
O=C(Nc1nc(-c2ccc(Br)cc2)ns1)c1ccccc1F	nt	nt	i	nt	i	nt
Cn1cc(CN2CCC(n3nccc3NC(=O)c3ccccc3Cl)CC2)c2ccccc21	i	i	i	i	i	?
Cc1ccc(NC(=O)c2ccc(Cl)c(N3C(=O)C=CC3=O)c2)cc1	i	i	?	?	18µM	?
CCOC(=O)c1ccc(S(=O)(=O)N2CCN(CCC#N)CC2)cc1	i	i	i	i	i	i
CCc1c(C)c(C#N)c2nc3ccccc3n2c1-n1nc(C)cc1C	i	i	i	i	i	i
